This passage reports growth results from PubChem BioAssay (NCI).

This is part of a sample that, as a whole, favours compounds with a hit. Of some 83,000 tested, about 20% had one in any assay.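 Method: cells in 96-well plates; compound added at one concentration; 48 h incubation; percent growth measured; values under 10 scored active.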 A number with no mark means an inactive call. Activity calls are given as the source filed them.

Some test systems named below: DU-145 prostate; K-562 leukemia; MALME-3M melanoma; MDA-MB-231 breast; RXF 393 renal; SF-268 CNS; SF-295 CNS; SF-539 CNS; UACC-257 melanoma; M14 melanoma; HCT-15 colon; HT29 colon; SNB-75 CNS; SNB-19 CNS; U251 CNS; PC-3 prostate; SK-MEL-5 melanoma; UACC-62 melanoma; SK-MEL-28 melanoma; LOX IMVI melanoma.
What all share (test): NCI-60 one-dose screen, 48 h (100 = growth as untreated, 0 = no growth, -100 = all killed)
Holding throughout (details): 10 µM unless noted

For the molecule `Cc1ccc(/C(N)=N/C(N)=N/c2nc3ccccc3s2)cc1`, the growth is 96.5% in the assay with DU-145 prostate; 82.5% with K-562 leukemia; 110% in the assay on MALME-3M melanoma; 89.9% in the assay with MDA-MB-231 breast; 103% in the assay with RXF 393 renal; 103% with SF-268 CNS. Moreover, the growth in the assay with SF-295 CNS is 32.9%; in the assay on SF-539 CNS, 108%; in the assay with UACC-257 melanoma it was 111%; in the assay on M14 melanoma it was 107%; in the assay on HCT-15 colon, 52.2%; in the assay on HT29 colon, 110%. Also, the growth with SNB-75 CNS was 96.5%; in the assay on SNB-19 CNS, 95.3%; with U251 CNS it was 82%; with PC-3 prostate it was 63.5%; with SK-MEL-5 melanoma it was 91%; in the assay with UACC-62 melanoma it was 91.9%. For the same molecule, the growth in the assay with SK-MEL-28 melanoma was 116%.

Consider `COc1ccc(/C(=N\NC(N)=S)c2ccc(Cl)cc2)cc1OC`, for which the growth with DU-145 prostate was 37.5%; in the assay on K-562 leukemia, 19%; with MALME-3M melanoma, 30.8%; with MDA-MB-231 breast, 16.8%; in the assay with RXF 393 renal it was 25.1%; with SF-268 CNS it was 45%. Besides, the growth was 13.4% in the assay on SF-295 CNS; 14.2% with SF-539 CNS; 42.9% in the assay with UACC-257 melanoma; -4.37% (active) in the assay on M14 melanoma; 16% in the assay on HCT-15 colon; -1.79% (active) in the assay with HT29 colon. Moreover, the growth with SNB-75 CNS was -8.75% (active); with SNB-19 CNS, 24.1%; with U251 CNS it was 22.4%; in the assay on PC-3 prostate it was 36.4%; with SK-MEL-5 melanoma, 21.9%; in the assay on LOX IMVI melanoma it was 40.5%. Moreover, the growth in the assay with SK-MEL-28 melanoma was 47.6%.

Turning to `CCCCSC1=C(Cl)CN(c2ccccc2)C1=O`, the growth is 104% in the assay with DU-145 prostate; 91.6% in the assay on K-562 leukemia; 94.6% in the assay with MALME-3M melanoma; 98.2% with MDA-MB-231 breast; 109% with RXF 393 renal; 106% in the assay with SF-268 CNS. Also, the growth with SF-295 CNS was 98.8%; in the assay on SF-539 CNS, 97.3%; in the assay with UACC-257 melanoma, 101%; in the assay with M14 melanoma, 103%; in the assay on HCT-15 colon it was 101%; with HT29 colon it was 114%. Further, the growth in the assay with SNB-75 CNS was 105%; in the assay with SNB-19 CNS, 101%; with U251 CNS, 99.6%; in the assay on PC-3 prostate it was 103%; with SK-MEL-5 melanoma, 101%; in the assay on LOX IMVI melanoma, 36.4%. Besides, in the assay on SK-MEL-28 melanoma, the growth is 101%.

Consider `COc1ccc2[nH]cc(/C=N/Nc3ccnc4cc(Cl)ccc34)c2c1`, for which the growth in the assay on DU-145 prostate was -98.9% (active); with K-562 leukemia, -4.83% (active); in the assay on MALME-3M melanoma, -97.7% (active); in the assay with MDA-MB-231 breast, -93.9% (active); in the assay on RXF 393 renal, -100% (active); with SF-268 CNS it was -60.7% (active). For the same molecule, the growth in the assay on SF-295 CNS was -100% (active); in the assay with SF-539 CNS, -100% (active); in the assay with UACC-257 melanoma, -84.2% (active); in the assay on M14 melanoma, -79.7% (active); in the assay with HCT-15 colon, -88.1% (active); with HT29 colon it was -42.3% (active). For the same molecule, the growth is -94.1% (active) in the assay with SNB-75 CNS; -100% (active) with SNB-19 CNS; -83.3% (active) in the assay on U251 CNS; -86.4% (active) in the assay with PC-3 prostate; -100% (active) with SK-MEL-5 melanoma; -92.7% (active) in the assay with LOX IMVI melanoma. Also, the growth with SK-MEL-28 melanoma was -100% (active).

With `O=C(CSc1nnc(-c2ccc(Cl)cc2)n1-c1ccccc1)Nc1cccc(F)c1`, the growth is 58.1% in the assay on DU-145 prostate; 48% in the assay with K-562 leukemia; 52.7% in the assay with MALME-3M melanoma; 27% with MDA-MB-231 breast; 25.6% in the assay on RXF 393 renal; 56.2% in the assay on SF-268 CNS. Besides, the growth was 9.38% (active) in the assay with SF-295 CNS; -1.04% (active) with SF-539 CNS; 85.9% with UACC-257 melanoma; 62.9% in the assay on M14 melanoma; 67.8% in the assay on HCT-15 colon; 48.1% with HT29 colon. Also, the growth was -14.1% (active) in the assay with SNB-75 CNS; 48.3% with SNB-19 CNS; 14.1% in the assay on U251 CNS; 62.1% in the assay on PC-3 prostate; 87.9% in the assay on SK-MEL-5 melanoma; 93.5% in the assay on UACC-62 melanoma. The growth in the assay on SK-MEL-28 melanoma is 78%.

`Brc1ccc(-c2cc(-c3ccc4c(c3)OCCO4)n[nH]2)s1`: the growth with DU-145 prostate is 39.8%; in the assay on K-562 leukemia, 12.4%; with MALME-3M melanoma it was 45.8%; in the assay on MDA-MB-231 breast it was 41.9%; with RXF 393 renal it was 32%; in the assay on SF-268 CNS, 62.4%. For the same molecule, the growth in the assay with SF-295 CNS is 18.4%; in the assay on SF-539 CNS, 23.5%; in the assay with UACC-257 melanoma, 75.1%; in the assay on M14 melanoma, 21.3%; with HCT-15 colon, 19.2%; with HT29 colon it was 11.1%. The growth with SNB-75 CNS is 7.95% (active); with SNB-19 CNS, 42.6%; with U251 CNS, 27.8%; in the assay with PC-3 prostate, 50%; with SK-MEL-5 melanoma, 12.1%; in the assay on LOX IMVI melanoma, 41.7%. The growth in the assay with SK-MEL-28 melanoma was 57.8%.

In the case of `CCN(CC)CCOc1ccc(C(=C(c2ccccc2)C2CCCC2)c2ccc(OCCN(CC)CC)cc2)cc1`, the growth was 38.3% in the assay on DU-145 prostate; 8.22% (active) with K-562 leukemia; -0.396% (active) in the assay with MALME-3M melanoma; 24.7% in the assay with MDA-MB-231 breast; -33.4% (active) with RXF 393 renal; 25.5% in the assay with SF-268 CNS. Besides, the growth with SF-295 CNS is 60.6%; in the assay with SF-539 CNS, 9.14% (active); in the assay on UACC-257 melanoma, 14.3%; with M14 melanoma it was 30.8%; with HCT-15 colon, -70.2% (active); with HT29 colon, -5.44% (active). The growth in the assay with SNB-75 CNS is 10.3%; with SNB-19 CNS, 14.6%; in the assay with U251 CNS, 20.5%; in the assay with PC-3 prostate, 14.6%; in the assay on SK-MEL-5 melanoma it was -82.4% (active); in the assay on LOX IMVI melanoma, -56.6% (active). The growth with SK-MEL-28 melanoma is 29%.

With `Cc1ccccc1Nc1nc(SC(C)C)nc(-c2ccccc2)c1C#N`, the growth with DU-145 prostate was 76.6%; in the assay with K-562 leukemia, 46.3%; in the assay with MALME-3M melanoma it was 66.3%; in the assay on MDA-MB-231 breast, 67.9%; in the assay on RXF 393 renal, 28.1%; in the assay with SF-268 CNS, 57%. Moreover, the growth in the assay with SF-295 CNS was 23.8%; in the assay with SF-539 CNS, 28.1%; with UACC-257 melanoma, 107%; in the assay on M14 melanoma, 77.2%; in the assay on HCT-15 colon, 58.2%; with HT29 colon it was 53.2%. Further, the growth was 101% in the assay on SNB-75 CNS; 19.9% in the assay on SNB-19 CNS; 33.8% in the assay on U251 CNS; 80.8% in the assay on PC-3 prostate; 85.2% in the assay with SK-MEL-5 melanoma; 10.5% in the assay with LOX IMVI melanoma. For the same molecule, in the assay on SK-MEL-28 melanoma, the growth is 87.3%.
